Assay results as given in PubChem BioAssay (NCATS).
Inconclusive results are not listed. Active and inactive are the calls of the source. Calls come from the whole dose curve; as a rule, active = well fitted curve in the direction sought with a large enough effect; inconclusive = small, poorly fitted or top-dose-only effect, or another doubt; inactive = no such curve, though single readings can be large; an effect the other way counts as inactive or inconclusive.

Test: qHTS for Inhibitors of Plasmodium falciparum (DD2) proliferation (AID 504314);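 note: parasite DNA measured by SYBR Green fluorescence after red cell lysis; plate controls were DMSO vehicle for no effect and artemisinin wells for full effect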
Settings: P. falciparum Dd2 in erythrocytes, SYBR Green growth, 72 h; series mostly up to 6.11 µM
How it was run: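 Fluorescence read-out (ex 485/em 535 nm) of SYBR Green-stained parasite DNA quantifies intraerythrocytic growth. Cultures at 0.3% parasitemia and 2.5% hematocrit were treated for 72 h; data normalized to DMSO and 0.29 uM artemisinin wells.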

Potency, inactive:
CC(=O)OC[C@H]1O[C@H](C#CCCCc2ccccc2)C=C[C@H]1OC(C)=O
O=C(NC(CC1=CCCCC1)c1ccc2c(c1)OCO2)C(F)(F)F (stereo not drawn)
C[C@H]1[C@H](N=[N+]=[N-])[C@H](O)CCO[C@@H]1c1ccccc1
COC(=O)C1(C)C=C(Nc2ccc(OC)cc2)C(=O)N1c1ccc(OC)cc1 (stereo not drawn)
CC(C)OC(=O)CC(NC(=O)OC(C)(C)C)c1ccccc1 (stereo not drawn)
COC[C@H]1O[C@@H]2O[C@@H]1[C@@H](C=Cc1ccccc1)C[C@H]2C
COC(=O)C1=C(C)N(Cc2ccccc2)C(=S)NC1CCc1ccccc1 (stereo not drawn)
COC(=O)[C@H]1C[C@@]2(CC=C(C)C)C(=O)[C@@](CC=C(C)C)(C(=O)C(C(=O)c3ccccc3)=C2OC)C1(C)C
CC(=O)[C@@H]1[C@@H](C)N(Cc2ccccc2)C(=O)N[C@H]1c1ccccc1
CCN1C(=O)NC(c2ccc(Br)cc2)C(C(C)=O)=C1C (stereo not drawn)
C#CCCCON=C1C[C@@H](O)[C@H](O)[C@H]2[C@@H]3C(=O)N(c4cccc(Oc5ccccc5)c4)C(=O)[C@@H]3CC[C@@H]12
COC(=O)C[C@H]1c2ccccc2[C@@H]2C(=C[C@@H](C)[C@H]3C(=O)N(O)C(=O)[C@H]32)N1C(=O)OC
COC(=O)CC=C[C@@H](C)[C@@H](C=NO[C@H](C)c1cn([C@H](CO)Cc2ccccc2)nn1)NS(=O)(=O)c1ccc(C)cc1
CCOC(=O)CCN1C(=O)[C@@H]2[C@H]3[C@H](O)[C@H](O)CC(=NNC(=O)OCc4ccc(OC)cc4)[C@H]3CC[C@H]2C1=O
COC(=O)c1cc(C(=O)OC)n2c(C)cc3ccccc3c12
CCOC(=O)CN1C(=O)[C@]2(O[C@H](C)CC3=CCCC32)c2c(Br)cccc21 (stereo partly drawn)
C=CC1=C2C=C(C3CC3)N(CCN3CCOCC3)C=C2C(=O)C(C)(OC(=O)c2ccco2)C1=O (stereo not drawn)
C#CC[C@@]1(C(=O)OC)C=C[C@@H](C)[C@H](c2ccccc2Br)N1C(=O)C(F)(F)F
COC(=O)[C@@H]1C[C@@]23C(=NN=C(SC)C2Nc2ccccc23)N1C(C)=O (stereo partly drawn)
COc1ccc(COC(=O)NN=C2C[C@@H](O)[C@@H](O)[C@@H]3[C@H]4C(=O)N(Cc5ccccc5)C(=O)[C@@H]4CC[C@@H]23)cc1
Cc1cc(O)cc(O)c1C(=O)OC1(C)C(=O)C=C2C=C(C=CC(=O)O)OC=C2C1=O (stereo not drawn)
CCCNC(=O)OC[C@H]1O[C@H](CCON=C2c3cc(OC)ccc3O[C@H](c3cccc(OC)c3)[C@H]2O)C=C[C@H]1Oc1ccc(OC)cc1
O=S(=O)(CCc1ccccc1)c1ccccc1
CCOC(=O)OC[C@H]1O[C@H](C#Cc2ccc(C)cc2C)C=C[C@H]1OC(=O)OCC
COC(=O)c1nnc(C(=O)NCc2ccccc2)c2[nH]c3ccccc3c12
COC(=O)C(=Cc1cc(Br)c(OC)c(Br)c1)C(=O)OC
O[C@@H]1CO[C@@H](C=Cc2ccccc2)[C@H]1OCc1cccc(Br)c1
CCN1C(=NCC(C)C)N[C@@H](CCc2ccccc2)[C@H](C(=O)OC)[C@H]1C
Cc1cc(O)cc(O)c1C(=O)OC1(C)C(=O)C=C2C=C(C=CCO)OC=C2C1=O (stereo not drawn)
COc1ccc(OC[C@@H]2CC3[C@@H](CC[C@@H](C)[C@H]3c3ccc(Br)cc3)C(=O)O2)cc1 (stereo partly drawn)
CCN1C(=O)[C@H]2[C@H]3C(=CC[C@@H]2C1=O)C1(OCCCO1)[C@@H]1O[C@H]1[C@H]3O
O=C1CCCC1C(O)c1ccc2ccccc2c1 (stereo not drawn)
COC(=O)C(C(=O)OC)C1c2ccccc2C=C(C2CC2)N1C(=O)OC (stereo not drawn)
COC[C@@H](OC(C)=O)[C@H]1OCc2ccccc2[C@H]1C=Cc1ccccc1
CCCCC1=CC2=C(c3ccco3)C(=O)C(C)(OC(=O)c3ccc(OC)cc3)C(=O)C2=CN1CCc1ccccn1 (stereo not drawn)

activity, negative = inhibition, inactive:
COC(=O)CCCC1=CC2=C(c3ccccc3)C(=O)C(C)(OC(=O)C3CCCC3)C(=O)C2=CN1Cc1ccc2c(c1)OCO2 (stereo not drawn) -1.06% [at 1.12 µM]
CC1(OC(=O)C2CCCC2)C(=O)C=C2C=C(c3ccsc3)N(CCN3CCOCC3)C=C2C1=O (stereo not drawn) 1.21% [at 1.12 µM]
CC1(OC(=O)C2CCCC2)C(=O)C=C2C=C(c3ccsc3)N(Cc3ccc4c(c3)OCO4)C=C2C1=O (stereo not drawn) -6.6% [at 1.12 µM]
C=CC1=C2C=C(C3CC3)N(C3CCCCC3)C=C2C(=O)C(C)(OC(=O)c2ccco2)C1=O (stereo not drawn) 1.92% [at 1.12 µM]

Test: qHTS for Inhibitors of Plasmodium falciparum (GB4) proliferation (AID 504315);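 note: 0% = DMSO vehicle and -100% = 0.29 µM artemisinin control; nearly all actives have a fitted effect of over 50% in size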
Settings: P. falciparum GB4 in erythrocytes, SYBR Green DNA, 72 h; series mostly up to 6.7 µM
How it was run: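 Erythrocytes infected with P. falciparum line (0.3% parasitemia, 2.5% hematocrit final) incubated with compounds 72 h at 37 °C, 5% CO2; SYBR Green lysis buffer added, fluorescence read next day. Normalized to 0.29 uM artemisinin and DMSO.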

Potency, inactive:
CC(=O)OC[C@H]1O[C@H](C#CCCCc2ccccc2)C=C[C@H]1OC(C)=O
O=C(NC(CC1=CCCCC1)c1ccc2c(c1)OCO2)C(F)(F)F (stereo not drawn)
C[C@H]1[C@H](N=[N+]=[N-])[C@H](O)CCO[C@@H]1c1ccccc1
COC(=O)C1(C)C=C(Nc2ccc(OC)cc2)C(=O)N1c1ccc(OC)cc1 (stereo not drawn)
COC(=O)CCCC1=CC2=C(c3ccccc3)C(=O)C(C)(OC(=O)C3CCCC3)C(=O)C2=CN1Cc1ccc2c(c1)OCO2 (stereo not drawn)
CC(C)OC(=O)CC(NC(=O)OC(C)(C)C)c1ccccc1 (stereo not drawn)
COC[C@H]1O[C@@H]2O[C@@H]1[C@@H](C=Cc1ccccc1)C[C@H]2C
COC(=O)C1=C(C)N(Cc2ccccc2)C(=S)NC1CCc1ccccc1 (stereo not drawn)
COC(=O)[C@H]1C[C@@]2(CC=C(C)C)C(=O)[C@@](CC=C(C)C)(C(=O)C(C(=O)c3ccccc3)=C2OC)C1(C)C
CC1(OC(=O)C2CCCC2)C(=O)C=C2C=C(c3ccsc3)N(CCN3CCOCC3)C=C2C1=O (stereo not drawn)
CC(=O)[C@@H]1[C@@H](C)N(Cc2ccccc2)C(=O)N[C@H]1c1ccccc1
CCN1C(=O)NC(c2ccc(Br)cc2)C(C(C)=O)=C1C (stereo not drawn)
C#CCCCON=C1C[C@@H](O)[C@H](O)[C@H]2[C@@H]3C(=O)N(c4cccc(Oc5ccccc5)c4)C(=O)[C@@H]3CC[C@@H]12
COC(=O)C[C@H]1c2ccccc2[C@@H]2C(=C[C@@H](C)[C@H]3C(=O)N(O)C(=O)[C@H]32)N1C(=O)OC
COC(=O)CC=C[C@@H](C)[C@@H](C=NO[C@H](C)c1cn([C@H](CO)Cc2ccccc2)nn1)NS(=O)(=O)c1ccc(C)cc1
CCOC(=O)CCN1C(=O)[C@@H]2[C@H]3[C@H](O)[C@H](O)CC(=NNC(=O)OCc4ccc(OC)cc4)[C@H]3CC[C@H]2C1=O
CC1(OC(=O)C2CCCC2)C(=O)C=C2C=C(c3ccsc3)N(Cc3ccc4c(c3)OCO4)C=C2C1=O (stereo not drawn)
COC(=O)c1cc(C(=O)OC)n2c(C)cc3ccccc3c12
CCOC(=O)CN1C(=O)[C@]2(O[C@H](C)CC3=CCCC32)c2c(Br)cccc21 (stereo partly drawn)
C=CC1=C2C=C(C3CC3)N(CCN3CCOCC3)C=C2C(=O)C(C)(OC(=O)c2ccco2)C1=O (stereo not drawn)
C#CC[C@@]1(C(=O)OC)C=C[C@@H](C)[C@H](c2ccccc2Br)N1C(=O)C(F)(F)F
COC(=O)[C@@H]1C[C@@]23C(=NN=C(SC)C2Nc2ccccc23)N1C(C)=O (stereo partly drawn)
COc1ccc(COC(=O)NN=C2C[C@@H](O)[C@@H](O)[C@@H]3[C@H]4C(=O)N(Cc5ccccc5)C(=O)[C@@H]4CC[C@@H]23)cc1
Cc1cc(O)cc(O)c1C(=O)OC1(C)C(=O)C=C2C=C(C=CC(=O)O)OC=C2C1=O (stereo not drawn)
CCCNC(=O)OC[C@H]1O[C@H](CCON=C2c3cc(OC)ccc3O[C@H](c3cccc(OC)c3)[C@H]2O)C=C[C@H]1Oc1ccc(OC)cc1
O=S(=O)(CCc1ccccc1)c1ccccc1
CCOC(=O)OC[C@H]1O[C@H](C#Cc2ccc(C)cc2C)C=C[C@H]1OC(=O)OCC
COC(=O)c1nnc(C(=O)NCc2ccccc2)c2[nH]c3ccccc3c12
COC(=O)C(=Cc1cc(Br)c(OC)c(Br)c1)C(=O)OC
O[C@@H]1CO[C@@H](C=Cc2ccccc2)[C@H]1OCc1cccc(Br)c1
CCN1C(=NCC(C)C)N[C@@H](CCc2ccccc2)[C@H](C(=O)OC)[C@H]1C
Cc1cc(O)cc(O)c1C(=O)OC1(C)C(=O)C=C2C=C(C=CCO)OC=C2C1=O (stereo not drawn)
COc1ccc(OC[C@@H]2CC3[C@@H](CC[C@@H](C)[C@H]3c3ccc(Br)cc3)C(=O)O2)cc1 (stereo partly drawn)
CCN1C(=O)[C@H]2[C@H]3C(=CC[C@@H]2C1=O)C1(OCCCO1)[C@@H]1O[C@H]1[C@H]3O
O=C1CCCC1C(O)c1ccc2ccccc2c1 (stereo not drawn)
COC(=O)C(C(=O)OC)C1c2ccccc2C=C(C2CC2)N1C(=O)OC (stereo not drawn)
COC[C@@H](OC(C)=O)[C@H]1OCc2ccccc2[C@H]1C=Cc1ccccc1
C=CC1=C2C=C(C3CC3)N(C3CCCCC3)C=C2C(=O)C(C)(OC(=O)c2ccco2)C1=O (stereo not drawn)
CCCCC1=CC2=C(c3ccco3)C(=O)C(C)(OC(=O)c3ccc(OC)cc3)C(=O)C2=CN1CCc1ccccn1 (stereo not drawn)
